{"source": "PubChem BioAssay AID1159580", "about": "(chemical genetic matrix, 2015)", "assay": "chemical genetic growth profiling, strain panel (AID 1159580);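 note: tested at 20 µM; growth read once vehicle control cultures reached saturation at 30 °C; 1 = growth at the plate median or of vehicle wells; lower values mean less growth of the strain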", "conditions": "growth OD", "key": {"[1]": {"conditions": "S. cerevisiae deletion strains, locus YAL013W, strain DEP1, stronger effect = lower value"}, "[2]": {"conditions": "S. cerevisiae deletion strains, locus YAL040C, strain CLN3, stronger effect = lower value"}, "[3]": {"conditions": "S. cerevisiae deletion strains, locus YCL061C, strain MRC1 (second series), stronger effect = lower value"}, "[4]": {"conditions": "S. cerevisiae deletion strains, locus YDR150W, strain NUM1, stronger effect = lower value"}, "[5]": {"conditions": "S. cerevisiae deletion strains, locus YDR363W, strain ESC2, stronger effect = lower value"}, "[6]": {"conditions": "S. cerevisiae deletion strains, locus YER002W, strain NOP16, stronger effect = lower value"}, "[7]": {"conditions": "S. cerevisiae deletion strains, locus YJR075W, strain HOC1, stronger effect = lower value"}, "[8]": {"conditions": "S. cerevisiae deletion strains, locus YNL153C, strain GIM3, stronger effect = lower value"}, "[9]": {"conditions": "S. cerevisiae deletion strains, locus YNL175C, strain NOP13, stronger effect = lower value"}, "[10]": {"conditions": "S. cerevisiae deletion strains, locus YNL197C, strain WHI3, stronger effect = lower value"}, "[11]": {"conditions": "S. cerevisiae deletion strains, locus YNL224C, strain SQS1, stronger effect = lower value"}, "[12]": {"conditions": "S. cerevisiae deletion strains, locus YOR083W, strain WHI5 (second series), stronger effect = lower value"}, "[13]": {"conditions": "S. cerevisiae deletion strains, locus YPL055C, strain LGE1, stronger effect = lower value"}, "[14]": {"conditions": "S. cerevisiae deletion strains, locus YPL241C, strain CIN2, stronger effect = lower value"}}, "note": "Values joined by “and” are separate entries in the source; they are usually repeats but may differ in a detail not shown here. Equal values may be shown once. Hit rate of the full screen: of about 5,500 compounds, about 2,000 (36%) were called active. Inconclusive results (about 18%) are left out. Cut-off read from the data, not from the text of the source: active = normalized growth mostly below about 0.91 (no sharp cut-off); inconclusive = no clear call, values can overlap the other calls; inactive = mostly above about 0.92. This is one part of the list. Some structures have more than one record in an assay (separate samples or runs), and their calls can disagree.", "data": [{"compound": "COc1cc2ncnc(Nc3cccc(Cl)c3)c2cc1OC", "values": [{"measurement": "normalized growth", "setting": "[1]", "result": "0.962 (inactive) and 0.936 (inactive)"}, {"measurement": "normalized growth", "setting": "[2]", "result": "1.03 (inactive)"}, {"measurement": "normalized growth", "setting": "S. cerevisiae deletion strains, locus YBR229C, strain ROT2, stronger effect = lower value", "result": "0.962 (inactive)"}, {"measurement": "normalized growth", "setting": "[3]", "result": "0.987 (inactive)"}, {"measurement": "normalized growth", "setting": "S. cerevisiae deletion strains, locus YCL061C, strain MRC1, stronger effect = lower value", "result": "0.956 (inactive)"}, {"measurement": "normalized growth", "setting": "S. cerevisiae deletion strains, locus YDL101C, strain DUN1, stronger effect = lower value", "result": "0.985 (inactive)"}, {"measurement": "normalized growth", "setting": "S. cerevisiae deletion strains, locus YDL134C, strain PPH21, stronger effect = lower value", "result": "0.877 (active)"}, {"measurement": "normalized growth", "setting": "[4]", "result": "0.915 (inactive) and 0.999 (inactive)"}, {"measurement": "normalized growth", "setting": "[5]", "result": "0.968 (inactive)"}, {"measurement": "normalized growth", "setting": "S. cerevisiae deletion strains, locus YEL061C, strain CIN8, stronger effect = lower value", "result": "0.834 (active)"}, {"measurement": "normalized growth", "setting": "[6]", "result": "0.976 (inactive)"}, {"measurement": "normalized growth", "setting": "S. cerevisiae deletion strains, locus YGR078C, strain PAC10, stronger effect = lower value", "result": "0.968 (inactive) and 0.958 (inactive)"}, {"measurement": "normalized growth", "setting": "S. cerevisiae deletion strains, locus YGR229C, strain SMI1, stronger effect = lower value", "result": "0.97 (inactive)"}, {"measurement": "normalized growth", "setting": "S. cerevisiae deletion strains, locus YHR030C, strain SLT2, stronger effect = lower value", "result": "0.882 (inactive)"}, {"measurement": "normalized growth", "setting": "S. cerevisiae deletion strains, locus YHR087W, strain rtc3, stronger effect = lower value", "result": "0.95 (inactive)"}, {"measurement": "normalized growth", "setting": "[7]", "result": "0.906 (inactive)"}, {"measurement": "normalized growth", "setting": "S. cerevisiae deletion strains, locus YLR039C, strain RIC1, stronger effect = lower value", "result": "1.03 (inactive)"}, {"measurement": "normalized growth", "setting": "S. cerevisiae deletion strains, locus YLR058C, strain SHM2 (second series), stronger effect = lower value", "result": "0.981 (inactive)"}, {"measurement": "normalized growth", "setting": "S. cerevisiae deletion strains, locus YLR085C, strain ARP6, stronger effect = lower value", "result": "0.46 (active)"}, {"measurement": "normalized growth", "setting": "S. cerevisiae deletion strains, locus YLR262C, strain YPT6, stronger effect = lower value", "result": "1.02 (inactive)"}, {"measurement": "normalized growth", "setting": "S. cerevisiae deletion strains, locus YML094W, strain GIM5, stronger effect = lower value", "result": "0.828 (active)"}, {"measurement": "normalized growth", "setting": "S. cerevisiae deletion strains, locus YMR219W, strain ESC1, stronger effect = lower value", "result": "0.986 (inactive)"}, {"measurement": "normalized growth", "setting": "S. cerevisiae deletion strains, locus YMR263W, strain SAP30, stronger effect = lower value", "result": "0.91 (inactive)"}, {"measurement": "normalized growth", "setting": "S. cerevisiae deletion strains, locus YMR307W, strain GAS1, stronger effect = lower value", "result": "0.562 (active) and 0.979 (inactive)"}, {"measurement": "normalized growth", "setting": "[8]", "result": "0.974 (inactive)"}, {"measurement": "normalized growth", "setting": "[9]", "result": "0.954 (inactive)"}, {"measurement": "normalized growth", "setting": "[10]", "result": "0.982 (inactive)"}, {"measurement": "normalized growth", "setting": "[11]", "result": "0.965 (inactive)"}, {"measurement": "normalized growth", "setting": "S. cerevisiae deletion strains, locus YNL298W, strain CLA4 (second series), stronger effect = lower value", "result": "0.883 (inactive)"}, {"measurement": "normalized growth", "setting": "S. cerevisiae deletion strains, locus YNL322C, strain KRE1, stronger effect = lower value", "result": "0.99 (inactive)"}, {"measurement": "normalized growth", "setting": "S. cerevisiae deletion strains, locus YNR030W, strain Alg12, stronger effect = lower value", "result": "0.82 (active)"}, {"measurement": "normalized growth", "setting": "[12]", "result": "0.89 (inactive)"}, {"measurement": "normalized growth", "setting": "[13]", "result": "0.815 (inactive) and 0.967 (inactive)"}, {"measurement": "normalized growth", "setting": "[14]", "result": "0.831 (active)"}, {"measurement": "normalized growth", "setting": "S. cerevisiae deletion strains, locus YPR135W, strain CTF4, stronger effect = lower value", "result": "0.533 (active)"}, {"measurement": "normalized growth", "setting": "S. cerevisiae strains, strain wild type, stronger effect = lower value", "result": "0.926 (inactive)"}]}, {"compound": "CC(C)[C@@H](CO)Nc1nc(Nc2cccc(Cl)c2)c2ncn(C(C)C)c2n1", "values": [{"measurement": "normalized growth", "setting": "[1]", "result": "1.01 (inactive)"}, {"measurement": "normalized growth", "setting": "[2]", "result": "1.01 (inactive)"}, {"measurement": "normalized growth", "setting": "[3]", "result": "1.01 (inactive)"}, {"measurement": "normalized growth", "setting": "[5]", "result": "1.02 (inactive)"}, {"measurement": "normalized growth", "setting": "[6]", "result": "1.04 (inactive)"}, {"measurement": "normalized growth", "setting": "[7]", "result": "1.02 (inactive)"}, {"measurement": "normalized growth", "setting": "[8]", "result": "0.894 (inactive)"}, {"measurement": "normalized growth", "setting": "[9]", "result": "0.982 (inactive)"}, {"measurement": "normalized growth", "setting": "[10]", "result": "0.994 (inactive)"}, {"measurement": "normalized growth", "setting": "[11]", "result": "0.989 (inactive)"}, {"measurement": "normalized growth", "setting": "[12]", "result": "0.913 (inactive)"}, {"measurement": "normalized growth", "setting": "[13]", "result": "1.02 (inactive)"}]}, {"compound": "CN(C)c1cc2c(Nc3ccc4c(cnn4Cc4ccccc4)c3)ncnc2cn1", "values": [{"measurement": "normalized growth", "setting": "[1]", "result": "0.994 (inactive)"}, {"measurement": "normalized growth", "setting": "[2]", "result": "0.971 (inactive)"}, {"measurement": "normalized growth", "setting": "[3]", "result": "1.01 (inactive)"}, {"measurement": "normalized growth", "setting": "[4]", "result": "1.01 (inactive)"}, {"measurement": "normalized growth", "setting": "[5]", "result": "0.998 (inactive)"}, {"measurement": "normalized growth", "setting": "[6]", "result": "0.98 (inactive)"}, {"measurement": "normalized growth", "setting": "[7]", "result": "1.01 (inactive)"}, {"measurement": "normalized growth", "setting": "S. cerevisiae deletion strains, locus YNL128W, strain TEP1, stronger effect = lower value", "result": "1 (inactive)"}, {"measurement": "normalized growth", "setting": "[9]", "result": "0.995 (inactive)"}, {"measurement": "normalized growth", "setting": "[10]", "result": "1 (inactive)"}, {"measurement": "normalized growth", "setting": "[11]", "result": "1.02 (inactive)"}, {"measurement": "normalized growth", "setting": "[12]", "result": "0.954 (inactive)"}, {"measurement": "normalized growth", "setting": "[14]", "result": "1 (inactive)"}]}]}
